hcDAF12 agonist: activators of H. contortus DAF-12 nuclear receptor; HEK293 hcDAF-12 lit1-tk-luc reporter, luminescence; 0% DMSO, 100% Δ7-dafachronic acid; actives 1.4% (n = 370,000); activation, % at 6.8 µM;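 active = activation above the mean of all tested compounds plus 3 SD, cut at about 5.5% in these data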
ssDAF-12 act: activates DAF-12 receptor from parasite S. stercoralis | HEK293 ssDAF-12/GRIP1 lit1-tk-luc reporter, luminescence; % of 3 µM dafachronic acid response | activation, % at 6.8 µM | actives 1% (n = 370,000) | AID 652126;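 active = activation above the mean over all tested compounds plus 3 SD, cut at about 0.9% in these data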
DAX1 inh-1: inhibitors of human orphan nuclear receptor DAX1 (NR0B1); P51843; HEK293 Gal4-DAX1 luciferase reporter, luminescence; inhibition, % at 6.75 µM; actives 0.99% (n = 340,000); AID 504766;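 active = inhibition above the mean over all tested compounds plus 3 SD, cut at about 4.2% in these data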;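 note: inhibition shows as a rise in luminescence from relieved DAX1 repression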
Target sequence (P51843 207-470 limits assumed): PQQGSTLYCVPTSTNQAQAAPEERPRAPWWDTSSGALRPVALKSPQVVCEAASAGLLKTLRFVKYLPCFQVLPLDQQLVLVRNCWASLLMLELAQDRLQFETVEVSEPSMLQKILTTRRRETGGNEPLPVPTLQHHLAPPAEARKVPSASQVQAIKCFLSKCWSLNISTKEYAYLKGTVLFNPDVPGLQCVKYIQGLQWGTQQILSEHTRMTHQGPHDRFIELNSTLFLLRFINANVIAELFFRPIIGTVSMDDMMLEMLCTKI
hgDAF-12 ag: hgDAF-12 agonism, primary luciferase screen; activation, % at 6.8 µM; actives 1.8% (n = 370,000); HEK293 GAL4-hgDAF12 UAS-luciferase reporter, agonist luminescence; normalized to butyrate control; AID 687014;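 active = activation above a cutoff set at the mean of all screened compounds plus 3 SD, cut at about 10% in these data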
DAX1 inh-2: inhibitors of DAX1 repression of SF-1 activated StAR promoter | HEK293T StAR-luciferase reporter, SF-1/DAX-1 repression relief | inhibition, % at 6.8 µM | actives 1.1% (n = 370,000);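 active = inhibition above the mean over all tested compounds plus 3 SD, cut at about 3.6% in these data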;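 note: higher inhibition means more luminescence from relief of DAX-1 repression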
Hits are given with their value; – = inactive; · = not tested or not shown. Shown are actives, neighbours in structure and some others; about 4.1% of the full set was active somewhere.

SMILES	hcDAF12 agonist	ssDAF-12 act	DAX1 inh-1	hgDAF-12 ag	DAX1 inh-2
O=C(O)COc1ccc(NC(=O)c2ccc3c(c2)C(=O)N(CC2CCCO2)C3=O)cc1 (centres undefined)	–	–	–	–	–
Cc1ccc(NC(=O)N/C=C/c2ccccc2)cc1	–	–	–	–	–
CCC(C)c1ccc(OCC(=O)Nc2cccc(C(=O)Nc3ccc(C(=O)O)cc3)c2)cc1 (centres undefined)	–	–	–	–	4.0
CN(Cc1cnn(-c2ccc(F)cc2)c1)C(=O)[C@H]1O[C@@H](n2cnc3c(N)ncnc32)[C@H](O)[C@@H]1O	–	–	·	–	–
CC(C)Sc1nsc2nc(=O)c(/C=C3\C=Nc4ccccc43)c(N)n12	–	–	–	–	–
O=C(CC1Oc2ccccc2NC1=O)NCc1ccc(Cl)cc1 (centres undefined)	–	–	4.4	–	–
COc1cc(CN2C[C@@H](CO)O[C@@H](n3cnc4c(NCc5ccncc5)ncnc43)C2)cc(OC)c1OC	–	–	·	–	–
Cc1ccc(C(=O)NC(=S)Nc2cccnc2Cl)cc1	–	–	–	12	–
COc1ccccc1N1CCN(Cc2c[nH]c3ccccc23)CC1	–	–	·	–	–
O=C(O)c1ccnc(C(=O)O)c1	–	–	4.5	–	–
Cn1c2c(c(=O)n(C)c1=O)C(c1ccccc1Cl)CC(=O)N2 (centres undefined)	5.8	–	–	–	–
O=C(NN=Cc1ccc2c(c1)OCO2)c1ccncc1	–	–	–	–	–
Cc1cc(CN2CCCC(N3CCc4ccccc4C3)C2)cc(C)c1O (centres undefined)	–	–	–	11	–
O=C(O)c1ccc(N/N=C/c2cccc(C(F)(F)F)c2)cc1	–	–	4.7	–	4.4
Cc1cc(C)c(S(=O)(=O)Nc2ccccn2)c(C)c1	–	–	4.3	–	–
COc1ccc(NC(=O)Nc2ccccn2)cc1OC	–	1.5	–	–	–
Cc1ccc(Cl)cc1-c1cc(C(=O)Nc2ccc(F)cc2)[nH]n1	–	–	·	–	4.1
COCC(=O)Nc1ccccc1-c1ccccc1	–	–	–	11	–
CCOc1ccc(/C=C/C2=NNC(=O)CC2)cc1	–	–	–	11.4	–
CCN1C(=O)c2cccc3c(S(=O)(=O)Nc4ccccn4)ccc1c23	–	–	6.7	–	–
COc1ccccc1C(=O)Nc1nnc(S(=O)(=O)N2CCC(C)CC2)s1	–	–	5.0	–	–
O=C(c1ccc2nc(Cc3cccc(Cl)c3)oc2c1)N1CCOCC1	6.0	–	–	–	3.9
CC(=O)c1cccc(NC(=O)c2cc3ccccn3n2)c1	–	–	–	–	3.7
CCN(CC)CCn1c2ccccc2c2cnc(N)c(C#N)c21	–	–	–	–	3.9
COc1cc(/C=C/C(O)=C/C(=O)/C=C/c2ccc(O)cc2)ccc1O	–	–	–	–	–
SMILES	hcDAF12 agonist	ssDAF-12 act	DAX1 inh-1	hgDAF-12 ag	DAX1 inh-2
COc1ccc(N2C(=O)c3ccccc3NC23CCC(C)CC3)cc1 (centres undefined)	–	–	–	12.8	–
COCCCN(Cc1cc(OC)c(OC)c(OC)c1)C(=S)Nc1cccc(SC)c1	–	–	–	–	–
c1ccc(OCCOc2ncnc3ccccc23)cc1	–	–	–	11	–
Cc1nc(SCC(=O)Nc2cc(Cl)ccc2[N+](=O)[O-])nc(C)c1C	–	–	–	–	–
N#C/C(=N\Nc1ccccc1)C(=N)N1CCCCCC1	–	–	6.8	–	–
CC(=O)c1sc(-c2ccc(Cl)cc2)nc1C	–	–	–	–	–
CN(CC(=O)Nc1ccc(Cl)c(C(F)(F)F)c1)C(=O)/C=C/c1cccs1	–	–	–	–	–
CN(C)/C=C(\C#N)C(=O)Nc1ccc(F)c(Cl)c1	–	1.3	–	–	–
CC(C)=NNc1ncnc2nc[nH]c12	–	–	6.3	–	–
CN1CCN(C(=S)NCCc2ccccc2)CC1	–	–	–	13	–
Nc1c(/C=C2\C=Nc3ccccc32)c(=O)nc2sc(CC(=O)N3CCOCC3)nn12	–	–	–	–	3.7
O=C(/C=C1\OCc2cc(OCc3ccccc3)ccc21)OCc1ccccc1	–	–	·	–	–
COc1ccc(CCNC(C)=O)cc1	–	–	–	–	–
Cc1cc(N2CCC(C)CC2)n2ncc(-c3ccccc3)c2n1	–	–	–	–	–
N/C(=N\OC(=O)Cc1cccs1)c1ccc([N+](=O)[O-])cc1	–	–	–	11	–
COC(=O)c1ccc(/C=C/c2ccc3cccc(OC(C)=O)c3n2)cc1	–	–	–	12	–
C(=C\c1ccccc1)/CSc1ccccn1	–	–	4.4	–	–
N=C1SC(c2ccccc2)C(=O)N1c1ncc(Cc2ccccc2)s1 (centres undefined)	–	–	–	13	–
Cc1nn(-c2ccc(N3CCCCC3)nn2)c(C)c1CCC(=O)Nc1ccc(F)c(F)c1	6.4	–	–	–	–
COc1cccc(-c2noc(CCC(=O)N3CCN(c4cc(C)ccc4C)CC3)n2)c1	–	–	–	–	–
COc1ccc(OCC(=O)Nc2c(Cl)ccc3nsnc23)cc1	6.2	–	–	–	–
Cc1nc2oc3ccccc3c(=O)c2cc1C(=O)O	–	–	–	–	–
CCCCc1nn2c(N)c(/C=C3\C=Nc4ccccc43)c(=O)nc2s1	–	2.7	–	–	–
COc1cccc(/C=C2\CC3(OC(=O)C(C)(C)C)CCCN2C3)c1 (centres undefined)	–	–	·	–	–
COc1cc(/C=N/n2cnnc2)ccc1OCC(=O)N1CCOCC1	–	–	4.9	–	–
SMILES	hcDAF12 agonist	ssDAF-12 act	DAX1 inh-1	hgDAF-12 ag	DAX1 inh-2
CN(C)CC(O)c1ccc(C=Cc2ccc(Cl)cc2)cc1 (centres undefined)	–	–	6.4	12.1	–
CCCCNC(=O)CSc1nc(COc2ccccc2)nc2ccccc12	–	–	–	–	–
CC(=O)Nc1ccc(-c2cc(C(=O)O)c3ccc(C)cc3n2)cc1	–	–	–	–	–
CSc1nc2ccc(NC(=O)c3cccs3)cc2s1	–	–	–	10.6	–
COc1ccc(C[N+]2=C(N)N[C@@]3(C=C(C)Cn4c(=O)n(-c5ccccc5)c(=O)n43)C2)c(OC)c1	–	–	·	–	–
CCOc1ccc(NC(=O)CN(C)C(=O)C2CCCO2)cc1OCC (centres undefined)	–	–	–	–	–
CCCCCC/C(C)=C1/SC(=S)NC1=O	–	–	–	–	–
